# Measured values as given in the supplement of paper PMC8728848.
# The entries come from a sample that favours the strongest signals as a whole.
# B1: CML1 (Coprinopsis cinerea) (protein)
# chain: MAIFHTGSELFIITRGPGKLTLLTWGGLNNLRSVIGAIPTENTGVTKWAVSFSHNYTRFSFIWEGQGEACYQIGNGLTRSPVGRSWSSSSTIHWGSSTVITEDVTSVVPGAVNRDKVTTAYALPDNL
# Tests used:
# Test in all cases: glycan array binding signal (z-score within array); higher = stronger binding
# Conditions in all cases: glycan notation: IUPAC condensed, linker removed
# [1] = target: Fuc(a1-2)Gal(b1-3)GlcNAc
# Method in brief: (§1)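 The Consortium for Functional Glycomics database supplied 3228 glycan arrays, of which those lacking an available protein sequence were dropped. The binding signal, a within-array Z-score, was averaged across arrays of the same protein sequence and across linkers. Negative scores can be read as non-binding.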
# [2] = target: Fuc(a1-2)Gal(b1-3)GlcNAc(b1-2)Man(a1-3)[Fuc(a1-2)Gal(b1-3)GlcNAc(b1-2)Man(a1-6)]Man(b1-4)GlcNAc(b1-4)[Fuc(a1-6)]GlcNAc
# Method in brief: as §1
# [3] = target: Fuc(a1-2)Gal(b1-3)GlcNAc(b1-3)Gal(b1-4)Glc
# Method in brief: as §1
# [4] = target: Fuc(a1-2)Gal(b1-3)GlcNAc(b1-3)GalNAc
# Method in brief: as §1
# [5] = target: Fuc(a1-2)Gal(b1-3)GlcNAc6S
# Method in brief: as §1
# [6] = target: Fuc(a1-2)Gal(b1-4)Glc
# Method in brief: as §1
# [7] = target: Fuc(a1-2)Gal(b1-4)Glc6S
# Method in brief: as §1
# [8] = target: Fuc(a1-2)Gal(b1-4)GlcNAc(b1-3)Gal(b1-4)GlcNAc
# Method in brief: as §1
# [9] = target: Fuc(a1-2)Gal3S(b1-4)GlcNAc
# Method in brief: as §1
# [10] = target: Fuc(a1-2)Gal6S(b1-3)GlcNAc6S
# Method in brief: as §1
# [11] = target: Fuc(a1-2)[Gal(a1-3)]Gal(b1-3)GlcNAc
# Method in brief: as §1
# [12] = target: Fuc(a1-2)[Gal(a1-3)]Gal(b1-3)GlcNAc(b1-2)Man(a1-3)[Fuc(a1-2)[Gal(a1-3)]Gal(b1-3)GlcNAc(b1-2)Man(a1-6)]Man(b1-4)GlcNAc(b1-4)[Fuc(a1-6)]GlcNAc
# Method in brief: as §1
# [13] = target: Fuc(a1-2)[Gal(a1-3)]Gal(b1-4)GlcNAc(b1-2)Man
# Method in brief: as §1
# [14] = target: Fuc(a1-2)[Gal(a1-3)]Gal(b1-4)GlcNAc(b1-2)Man(a1-3)[Fuc(a1-2)[Gal(a1-3)]Gal(b1-4)GlcNAc(b1-2)Man(a1-6)]Man(b1-4)GlcNAc(b1-4)GlcNAc
# Method in brief: as §1
# [15] = target: Fuc(a1-2)[Gal(a1-4)]Gal(b1-4)GlcNAc
# Method in brief: as §1
# [16] = target: Fuc(a1-2)[GalNAc(a1-3)]Gal(b1-4)GlcNAc(b1-2)Man
# Method in brief: as §1
# [17] = target: Fuc(a1-2)[GalNAc(b1-3)]Gal
# Method in brief: as §1
# [18] = target: Gal(a1-3)Gal(b1-4)[Fuc(a1-3)]GlcNAc
# Method in brief: as §1
# [19] = target: Gal(a1-4)Gal(b1-4)Glc
# Method in brief: as §1
# [20] = target: Gal(b1-3)Gal(b1-4)GlcNAc
# Method in brief: as §1
# [21] = target: Gal(b1-3)GlcNAc(b1-3)Gal(b1-4)GlcNAc
# Method in brief: as §1
# [22] = target: Gal(b1-3)[Neu5Ac(a2-6)]GalNAc
# Method in brief: as §1
# [23] = target: Gal(b1-4)GlcNAc(b1-2)Man(a1-3)[Gal(b1-4)GlcNAc(b1-2)Man(a1-6)][Gal(b1-4)GlcNAc(b1-4)]Man(b1-4)GlcNAc(b1-4)[Fuc(a1-6)]GlcNAc
# Method in brief: as §1
# [24] = target: Gal(b1-4)GlcNAc(b1-2)Man(a1-3)[GlcNAc(b1-2)Man(a1-6)]Man(b1-4)GlcNAc(b1-4)GlcNAc
# Method in brief: as §1
# [25] = target: Gal(b1-4)GlcNAc(b1-3)Gal(b1-3)GlcNAc
# Method in brief: as §1
# [26] = target: Gal(b1-4)GlcNAc(b1-3)Gal(b1-4)GlcNAc(b1-3)Gal(b1-4)GlcNAc(b1-3)Gal(b1-4)GlcNAc(b1-3)Gal(b1-4)GlcNAc(b1-3)Gal(b1-4)GlcNAc(b1-2)Man(a1-3)[Gal(b1-4)GlcNAc(b1-3)Gal(b1-4)GlcNAc(b1-3)Gal(b1-4)GlcNAc(b1-3)Gal(b1-4)GlcNAc(b1-3)Gal(b1-4)GlcNAc(b1-3)Gal(b1-4)GlcNAc(b1-2)Man(a1-6)]Man(b1-4)GlcNAc(b1-4)GlcNAc
# Method in brief: as §1
# [27] = target: Gal3S(b1-3)[Fuc(a1-4)]GlcNAc
# Method in brief: as §1
# [28] = target: Gal6S(b1-3)GlcNAc6S
# Method in brief: as §1
# [29] = target: GalNAc(b1-3)GalNAc
# Method in brief: as §1
# [30] = target: GlcNAc(b1-3)Gal(b1-4)Glc
# Method in brief: as §1
# [31] = target: GlcNAc(b1-3)Gal(b1-4)GlcNAc
# Method in brief: as §1
# [32] = target: GlcNAc(b1-3)[GlcNAc(b1-6)]GalNAc
# Method in brief: as §1
# [33] = target: Kdn(a2-3)Gal(b1-3)GlcNAc
# Method in brief: as §1
# [34] = target: Man(a1-2)Man(a1-3)Man
# Method in brief: as §1
# [35] = target: Neu5Ac(a2-3)Gal(b1-3)GalNAc(b1-3)Gal(a1-4)Gal(b1-4)Glc
# Method in brief: as §1
# [36] = target: Neu5Ac(a2-3)Gal(b1-3)GlcNAc(b1-2)Man(a1-3)[Neu5Ac(a2-3)Gal(b1-3)GlcNAc(b1-2)Man(a1-6)]Man(b1-4)GlcNAc(b1-4)GlcNAc
# Method in brief: as §1
# [37] = target: Neu5Ac(a2-3)Gal(b1-3)[Fuc(a1-4)]GlcNAc
# Method in brief: as §1
# [38] = target: Neu5Ac(a2-3)Gal(b1-4)GlcNAc(b1-2)[Neu5Ac(a2-3)Gal(b1-4)GlcNAc(b1-4)]Man(a1-3)[GlcNAc(b1-4)][Neu5Ac(a2-3)Gal(b1-4)GlcNAc(b1-4)Man(a1-6)]Man(b1-4)GlcNAc(b1-4)GlcNAc
# Method in brief: as §1
# [39] = target: Neu5Ac(a2-3)Gal(b1-4)GlcNAc(b1-3)Gal
# Method in brief: as §1
# [40] = target: Neu5Ac(a2-3)Gal(b1-4)GlcNAc(b1-3)Gal(b1-4)GlcNAc(b1-2)Man(a1-3)[Neu5Ac(a2-3)Gal(b1-4)GlcNAc(b1-3)Gal(b1-4)GlcNAc(b1-2)Man(a1-6)]Man(b1-4)GlcNAc(b1-4)GlcNAc
# Method in brief: as §1
# [41] = target: Neu5Ac(a2-3)Gal(b1-4)GlcNAc(b1-3)Gal(b1-4)GlcNAc(b1-3)GalNAc
# Method in brief: as §1
# [42] = target: Neu5Ac(a2-3)Gal(b1-4)GlcNAc(b1-3)Gal(b1-4)[Fuc(a1-3)]GlcNAc
# Method in brief: as §1
# [43] = target: Neu5Ac(a2-3)Gal(b1-4)[Fuc(a1-3)]GlcNAc(b1-3)Gal
# Method in brief: as §1
# [44] = target: Neu5Ac(a2-3)Gal(b1-4)[Fuc(a1-3)]GlcNAc(b1-3)Gal(b1-4)GlcNAc
# Method in brief: as §1
# [45] = target: Neu5Ac(a2-3)Gal(b1-4)[Fuc(a1-3)]GlcNAc6S
# Method in brief: as §1
# [46] = target: Neu5Ac(a2-3)Gal6S(b1-4)GlcNAc
# Method in brief: as §1
# [47] = target: Neu5Ac(a2-3)Gal6S(b1-4)[Fuc(a1-3)]GlcNAc
# Method in brief: as §1
# [48] = target: Neu5Ac(a2-3)[GalNAc(b1-4)]Gal(b1-4)GlcNAc
# Method in brief: as §1
# [49] = target: Neu5Ac(a2-6)Gal(b1-4)GlcNAc
# Method in brief: as §1
# [50] = target: Neu5Ac(a2-6)Gal(b1-4)GlcNAc(b1-2)[Neu5Ac(a2-6)Gal(b1-4)GlcNAc(b1-4)]Man(a1-3)[GlcNAc(b1-4)][Neu5Ac(a2-6)Gal(b1-4)GlcNAc(b1-2)[Neu5Ac(a2-6)Gal(b1-4)GlcNAc(b1-6)]Man(a1-6)]Man(b1-4)GlcNAc(b1-4)GlcNAc
# Method in brief: as §1
# [51] = target: Neu5Ac(a2-6)Gal(b1-4)GlcNAc(b1-3)Gal(b1-3)GlcNAc
# Method in brief: as §1
# [52] = target: Neu5Ac(a2-6)Gal(b1-4)GlcNAc(b1-6)[Gal(b1-3)GlcNAc(b1-3)]Gal(b1-4)Glc
# Method in brief: as §1
# [53] = target: Neu5Ac(a2-6)Gal(b1-4)GlcNAc6S
# Method in brief: as §1
# [54] = target: Neu5Ac(a2-6)GalNAc
# Method in brief: as §1
# [55] = target: Neu5Ac9Ac(a2-3)Gal(b1-4)GlcNAc
# Method in brief: as §1
# [56] = target: Neu5Gc(b2-6)Gal(b1-4)GlcNAc
# Method in brief: as §1
binder,measurement,setting,value
B1,glycan array binding signal (z-score),[1],5.31
same,glycan array binding signal (z-score),[2],1.34
same,glycan array binding signal (z-score),[3],4.85
same,glycan array binding signal (z-score),[4],3.31
same,glycan array binding signal (z-score),[5],4.12
same,glycan array binding signal (z-score),[6],-0.039
same,glycan array binding signal (z-score),[7],1.38
same,glycan array binding signal (z-score),[8],-0.335
same,glycan array binding signal (z-score),[9],-0.157
same,glycan array binding signal (z-score),[10],3.67
same,glycan array binding signal (z-score),[11],3.51
same,glycan array binding signal (z-score),[12],1.07
same,glycan array binding signal (z-score),[13],-0.329
same,glycan array binding signal (z-score),[14],-0.242
same,glycan array binding signal (z-score),[15],-0.314
same,glycan array binding signal (z-score),[16],-0.348
same,glycan array binding signal (z-score),[17],-0.318
same,glycan array binding signal (z-score),[18],-0.346
same,glycan array binding signal (z-score),[19],-0.322
same,glycan array binding signal (z-score),[20],-0.329
same,glycan array binding signal (z-score),[21],-0.339
same,glycan array binding signal (z-score),[22],-0.338
same,glycan array binding signal (z-score),[23],-0.348
same,glycan array binding signal (z-score),[24],-0.342
same,glycan array binding signal (z-score),[25],-0.326
same,glycan array binding signal (z-score),[26],-0.303
same,glycan array binding signal (z-score),[27],3.48
same,glycan array binding signal (z-score),[28],-0.336
same,glycan array binding signal (z-score),[29],-0.349
same,glycan array binding signal (z-score),[30],-0.323
same,glycan array binding signal (z-score),[31],-0.329
same,glycan array binding signal (z-score),[32],-0.329
same,glycan array binding signal (z-score),[33],-0.319
same,glycan array binding signal (z-score),[34],-0.348
same,glycan array binding signal (z-score),[35],-0.333
same,glycan array binding signal (z-score),[36],-0.355
same,glycan array binding signal (z-score),[37],4.64
same,glycan array binding signal (z-score),[38],-0.332
same,glycan array binding signal (z-score),[39],-0.3
same,glycan array binding signal (z-score),[40],-0.331
same,glycan array binding signal (z-score),[41],-0.342
same,glycan array binding signal (z-score),[42],-0.341
same,glycan array binding signal (z-score),[43],4.46
same,glycan array binding signal (z-score),[44],2.41
same,glycan array binding signal (z-score),[45],4.04
same,glycan array binding signal (z-score),[46],6.01
same,glycan array binding signal (z-score),[47],3.49
same,glycan array binding signal (z-score),[48],-0.353
same,glycan array binding signal (z-score),[49],-0.352
same,glycan array binding signal (z-score),[50],-0.321
same,glycan array binding signal (z-score),[51],-0.35
same,glycan array binding signal (z-score),[52],-0.355
same,glycan array binding signal (z-score),[53],-0.334
same,glycan array binding signal (z-score),[54],-0.331
same,glycan array binding signal (z-score),[55],-0.348
same,glycan array binding signal (z-score),[56],-0.339
